Assay outcomes as filed in PubChem BioAssay.
Rows were chosen to be rich in hits. Some 2.9% of all compounds tested hit in one or more screens of this group.
pPAFAH FP inh = inhibitors of human plasma PAF acetylhydrolase (pPAFAH). Q13093. recombinant pPAFAH, FP-rhodamine probe fluorescence polarization. inhibition, % at 3.39 µM. 330,000 tested, 1.5% active. AID 463082;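 active = inhibition above the mean inhibition across the screen plus 3 SD, cut at about 25% in these data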;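 also: inhibitors block binding of the rhodamine activity-based probe so polarization drops; 0% = enzyme with DMSO and 100% = wells lacking pPAFAH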
Target sequence (Q13093 whole entry, looked up): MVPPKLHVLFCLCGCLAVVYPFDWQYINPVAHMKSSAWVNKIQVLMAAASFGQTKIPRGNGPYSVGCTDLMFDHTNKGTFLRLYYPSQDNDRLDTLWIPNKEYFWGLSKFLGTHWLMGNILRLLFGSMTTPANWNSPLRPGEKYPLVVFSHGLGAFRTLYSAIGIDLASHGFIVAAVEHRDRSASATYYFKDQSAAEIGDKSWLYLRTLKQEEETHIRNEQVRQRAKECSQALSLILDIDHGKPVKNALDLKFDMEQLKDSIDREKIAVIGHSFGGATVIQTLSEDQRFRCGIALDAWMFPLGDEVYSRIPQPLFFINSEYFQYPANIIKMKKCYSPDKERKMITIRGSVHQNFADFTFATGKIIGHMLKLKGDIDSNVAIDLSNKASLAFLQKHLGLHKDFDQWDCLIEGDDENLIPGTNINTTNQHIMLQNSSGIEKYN
PAFAH1B2 inh = blocks human PAF acetylhydrolase 1b catalytic subunit 2 | P68402 | recombinant PAFAH1B2, FP-rhodamine activity probe, fluorescence polarization | inhibition, % at 3.39 µM | 340,000 tested, 1.2% active;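 active = inhibition above the mean of all tested compounds plus 3 SD, cut at about 24% in these data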;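 also: 0% = enzyme with DMSO and 100% = wells lacking PAFAH1B2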
PAFAH1B3 inh = blocks human PAF acetylhydrolase 1B catalytic subunit 3; AID 492972; recombinant PAFAH1B3, FP-rhodamine probe, fluorescence polarization; Q15102; inhibition, % at 3.39 µM; 340,000 tested, 0.28% active;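 active = inhibition above the screen-wide average of all tested compounds plus 3 SD, cut at about 25% in these data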;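 also: 0% = enzyme with DMSO only and 100% = wells lacking PAFAH1B3 protein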
PAFAH2 inh = PAFAH2 (human) inhibition | AID 492956 | inhibition, % at 3.39 µM | Q99487 | recombinant PAFAH2, FP-rhodamine activity probe, fluorescence polarization | 340,000 tested, 0.99% active;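 active = inhibition above the mean over all tested compounds plus 3 SD, cut at about 30% in these data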;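 also: inhibitors block probe labeling of enzyme so polarization drops; 0% = enzyme with DMSO and 100% = wells lacking PAFAH2 protein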
LYPLA1 inh = blocks human lysophospholipase 1, a PME1 counter-screen. O75608. recombinant LYPLA1, FP-Rh probe fluorescence polarization. inhibition, % at 5.9 µM. 320,000 tested, 0.16% active;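 active = inhibition above the mean of all tested compounds plus 3 SD, set per campaign, cut at about 14% in these data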;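 also: inhibitors block serine hydrolase probe labeling of LYPLA1 so polarization falls; 0% = enzyme with DMSO and 100% = wells lacking LYPLA1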
LYPLA2 inh = blocks human lysophospholipase 2, a PME1 counter-screen. recombinant LYPLA2, FP-Rh probe fluorescence polarization. 320,000 tested, 0.38% active. AID 2177. O95372. inhibition, % at 5.9 µM;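 active = inhibition above the screen-wide mean plus 3 SD, limit set per campaign, cut at about 26% in these data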;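 also: 0% = LYPLA2 with DMSO and 100% = wells lacking LYPLA2 enzyme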
Target sequence (O95372 whole entry, looked up): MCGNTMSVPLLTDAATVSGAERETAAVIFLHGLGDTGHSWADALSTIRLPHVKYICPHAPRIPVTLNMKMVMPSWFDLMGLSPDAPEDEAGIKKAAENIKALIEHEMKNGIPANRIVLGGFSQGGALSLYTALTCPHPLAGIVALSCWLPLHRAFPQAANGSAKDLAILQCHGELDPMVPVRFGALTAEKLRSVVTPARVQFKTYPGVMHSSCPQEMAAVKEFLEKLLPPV
Numbers without * were called inactive.

How did COc1cc(NC(=O)C2CCCN(S(=O)(=O)c3ccc4c(c3)CCCN4C(C)=O)C2)cc(OC)c1 (stereo unspecified) do in these assays?
pPAFAH FP inh: 30*; PAFAH1B2 inh: -1; PAFAH1B3 inh: 5; PAFAH2 inh: 1; LYPLA1 inh: 0; LYPLA2 inh: -5

How did COC(=O)CCC(=O)N(CCN(Cc1ccccc1)C(=O)CCC(=O)OC)Cc1ccccc1 do in these assays?
pPAFAH FP inh: 0; PAFAH1B2 inh: 0; PAFAH1B3 inh: 10; PAFAH2 inh: -1; LYPLA1 inh: -1; LYPLA2 inh: -1

What do the screens show for `O=[N+]([O-])c1ccc(C=Nc2ccc(Cl)c([N+](=O)[O-])c2)s1`?
PAFAH1B2 inh: 13; PAFAH1B3 inh: 16; PAFAH2 inh: 60*

Results for Cc1ccc(N(CC(N)=O)C2SC(=O)N(Cc3ccccc3)C2=O)cc1 (stereo unspecified) ?
pPAFAH FP inh: 1; PAFAH1B2 inh: 26*; PAFAH1B3 inh: 12; PAFAH2 inh: 6; LYPLA1 inh: -3; LYPLA2 inh: -7

Results for COc1ccc(NS(=O)(=O)c2cccc(C(=O)NNC(=O)CNC(=O)c3cccc(C)c3)c2)cc1 ?
pPAFAH FP inh: 34*; PAFAH1B2 inh: 0; PAFAH1B3 inh: 7; PAFAH2 inh: -6; LYPLA1 inh: 0; LYPLA2 inh: -3

What do the screens show for `COc1ccc(NC(=O)COC(=O)CC2CCCC2)cc1Cl`?
pPAFAH FP inh: 27*; PAFAH1B2 inh: -4; PAFAH1B3 inh: 9; PAFAH2 inh: 43*; LYPLA1 inh: 4; LYPLA2 inh: 2

Results for Cc1ccc(Oc2ccc(OCC(=O)OC3CCS(=O)(=O)C3)cc2)cc1 (stereo unspecified) ?
pPAFAH FP inh: 31*; LYPLA1 inh: -5; LYPLA2 inh: 3

What do the screens show for `COCCCNC(=O)c1ccc2c3c(onc13)-c1ccccc1C2=O`?
pPAFAH FP inh: 9; PAFAH1B2 inh: 3; PAFAH1B3 inh: 5; PAFAH2 inh: -4; LYPLA1 inh: -4; LYPLA2 inh: -8

What do the screens show for `CCNc1c(NS(=O)(=O)c2ccc(Br)s2)c(=O)oc2ccccc12`?
pPAFAH FP inh: 1; PAFAH1B2 inh: 2; PAFAH1B3 inh: 0; PAFAH2 inh: 25; LYPLA1 inh: -1; LYPLA2 inh: 2

Results for CC12CCC(=O)N1C(C(=O)Nc1nnc(SCc3ccccc3)s1)CS2 (stereo unspecified) ?
pPAFAH FP inh: 4; PAFAH1B2 inh: 2; PAFAH1B3 inh: 4; PAFAH2 inh: 4; LYPLA1 inh: 2; LYPLA2 inh: -4

What do the screens show for `O=C(COC(=O)c1ccccc1NC(=O)c1ccco1)NC1CCCCC1`?
pPAFAH FP inh: -2; PAFAH1B2 inh: 0; PAFAH1B3 inh: 2; PAFAH2 inh: 3; LYPLA1 inh: -2; LYPLA2 inh: 5

Results for COc1ccc(S(=O)(=O)Nc2ccc3c(c2)N(C(C)=O)CCC3)cc1 ?
pPAFAH FP inh: 4; PAFAH1B2 inh: 8; PAFAH1B3 inh: 5; PAFAH2 inh: -1; LYPLA1 inh: 3; LYPLA2 inh: 6

Results for O=C(NCCCN1CCOCC1)c1ccc(Sc2cccc(Cl)c2)c([N+](=O)[O-])c1 ?
pPAFAH FP inh: 32*; PAFAH1B2 inh: -1; PAFAH1B3 inh: 2; PAFAH2 inh: 2; LYPLA1 inh: 4; LYPLA2 inh: 6

Results for O=C1C=C(O)c2c(O)cccc2C1=O ?
pPAFAH FP inh: 27*; LYPLA1 inh: 1; LYPLA2 inh: 12

Results for O=C(CN1CCN(S(=O)(=O)c2ccc(Cl)cc2)CC1)c1ccc(O)c(O)c1 ?
pPAFAH FP inh: 16; PAFAH1B2 inh: 33*; PAFAH1B3 inh: 6; PAFAH2 inh: 4; LYPLA1 inh: -1; LYPLA2 inh: 3

How did CCOc1ccc(OCCC(=O)OCC(=O)NNC(=O)c2ccccc2)cc1 do in these assays?
pPAFAH FP inh: 28*; PAFAH1B2 inh: 0; PAFAH1B3 inh: 0; PAFAH2 inh: 7; LYPLA1 inh: -1; LYPLA2 inh: -4

What do the screens show for `Cc1ccc(NC(=O)COC(=O)CCC(=O)c2ccc(C(C)(C)C)cc2)c([N+](=O)[O-])c1`?
pPAFAH FP inh: 17; PAFAH1B2 inh: 14; PAFAH1B3 inh: 4; PAFAH2 inh: 0; LYPLA1 inh: -3; LYPLA2 inh: 0

Results for CCOC(=O)C1(CC)NC(c2ccco2)C2C(=O)N(C)C(=O)C21 (stereo unspecified) ?
pPAFAH FP inh: 4; PAFAH1B2 inh: 8; PAFAH1B3 inh: 7; PAFAH2 inh: -11; LYPLA1 inh: -2; LYPLA2 inh: 0

Results for Cc1cc(=O)oc2cc(NC(=O)COc3cccc(C(F)(F)F)c3)ccc12 ?
pPAFAH FP inh: 6; PAFAH1B2 inh: -3; PAFAH1B3 inh: 9; PAFAH2 inh: 2; LYPLA1 inh: -3; LYPLA2 inh: -5

What do the screens show for `CCN1CCN(CCNC(=O)c2ccc(/C=C3\Sc4ccccc4N(Cc4ccccc4F)C3=O)cc2)CC1`?
pPAFAH FP inh: 25*; PAFAH1B2 inh: 2; PAFAH1B3 inh: 5; PAFAH2 inh: 0; LYPLA1 inh: -11; LYPLA2 inh: -14

Results for Cn1c(=O)c(=O)n(C)c2cc(S(=O)(=O)N3CCOCC3)ccc21 ?
pPAFAH FP inh: 2; PAFAH1B2 inh: 5; PAFAH1B3 inh: 4; PAFAH2 inh: -2; LYPLA1 inh: -4; LYPLA2 inh: 1

What do the screens show for `Cc1ccc(-c2ccc(/C=N/N3C(=O)C4C5C=CC(CC5)C4C3=O)o2)c([N+](=O)[O-])c1` (stereo unspecified)?
pPAFAH FP inh: 25*; PAFAH1B2 inh: 5; PAFAH1B3 inh: -2; PAFAH2 inh: 10; LYPLA1 inh: 3; LYPLA2 inh: 5

How did O=C(COC(=O)c1ccc(-c2ccccc2)cc1)Nc1ccccc1-c1ccccc1 do in these assays?
pPAFAH FP inh: 2; PAFAH1B2 inh: 1; PAFAH1B3 inh: 3; PAFAH2 inh: 12; LYPLA1 inh: 0; LYPLA2 inh: -5

How did CC(=O)Nc1cccc(NC(=O)COC(=O)C2CC3CCCC(C2)C3=O)c1 (stereo unspecified) do in these assays?
pPAFAH FP inh: -3; PAFAH1B2 inh: -3; PAFAH1B3 inh: 15; PAFAH2 inh: -4; LYPLA1 inh: 3; LYPLA2 inh: 6

What do the screens show for `O=C(NCC1CCCO1)c1onc(CSc2ccc(Cl)cc2)c1C(=O)O` (stereo unspecified)?
pPAFAH FP inh: 12; PAFAH1B2 inh: 25*; PAFAH1B3 inh: 5; PAFAH2 inh: -1; LYPLA1 inh: -1; LYPLA2 inh: -3

What do the screens show for `O=C(CSc1ccc(-c2ccccn2)nn1)NC1CCCCC1`?
pPAFAH FP inh: -3; PAFAH1B2 inh: 6; PAFAH1B3 inh: 5; PAFAH2 inh: 3; LYPLA1 inh: 1; LYPLA2 inh: 3

How did CCN(CC)c1ccc(/C=N/NC(=O)c2nnn(-c3nonc3N)c2C(C)C)c(O)c1 do in these assays?
pPAFAH FP inh: 28*; PAFAH1B2 inh: 13; PAFAH1B3 inh: 12; PAFAH2 inh: 11; LYPLA1 inh: -7; LYPLA2 inh: 10
